Holding throughout (settings): concentration: 1 μM, replicates: in singlicate; n = 1
In test [1] the test system is PIM1.
The subject of test [2] is PIM2.
Test [3] concerns PIM3.
The subject of test [4] is PIP5K1A.
In test [5] the test system is PIP5K1C.
The test system of test [6] is PIP5K2B.
Test [7] concerns T1, PIP5K2C.
T1 construct: gene PIP4K2C

For test [8], the system named is T2, PKAC-alpha.
T2 construct: gene PRKACA

Test [9] relates to T3, PKAC-beta.
T3 construct: gene PRKACB

Test [10] concerns PKMYT1.
In test [11] the test system is PKN1.
Test [12] concerns PKN2.
For test [13], the system named is PLK1.
Test [14] deals with PLK2.
Test [15] deals with PLK3.
Test [16] concerns PLK4.
Test [17] concerns PRKCD.
The test system of test [18] is PRKCE.
The subject of test [19] is PRKCH.
Test [20] concerns PRKCI.
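Note: KINOMEscan kinase panel screen.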

For the compound `Cl.Oc1ccc(-c2nc(-c3ccccc3)[nH]c2-c2ccncc2)cc1` [SB-428218], the “%Inh” value in test [1] is recorded as 44%; in test [2], 0%; in test [3] it was 42%; in test [4] it was 72%; in [5], 49%; in test [6] it was 0%. The “%Inh” value in test [7] is 58%; in test [8], 0%; in test [9], 16%; in test [10], 14%; in test [11], 0%; in test [12], 0%. Further, the “%Inh” value in test [13] is recorded as 0%; in test [14], 0%; in test [15], 0%; in [16] it was 0%; in [17], 0%; in test [18] it was 33%. The results for the “%Inh” value in test [19] and in [20] were 0% and 12%, respectively.

`COc1cc2ncn(-c3cc(OCC4CCCO4)c(C(N)=O)s3)c2cc1OC` (stereo not shown) [GSK204607]: the “%Inh” value in test [1] amounted to 17%; in [2], 0%; in test [3], 0%; in test [4] it was 6%; in test [5] it was 84%; in test [6], 9%. The “%Inh” value in test [7] is 33%; in test [8] it was 0%; in test [9], 0%; in [10], 0%; in [11], 0%; in test [12], 0%. For the same compound, the “%Inh” value in [13] is given as 98.9%; in test [14] it was 99.4%; in test [15], 98.3%; in [16] it was 0%; in test [17], 0%; in test [18] it was 2%. In addition, the “%Inh” value in test [19] was determined as 0%; in test [20], 100%.

With `Cc1cccc(-c2nc(Nc3cccc(C(N)=O)c3)c3ccccc3n2)n1` [GW876019], the “%Inh” value is listed as 3% in [1]; 9% in test [2]; 4% in [3]; 12% in test [4]; 50% in [5]; 0% in test [6]. In addition, the “%Inh” value came to 50% in test [7]; 0% in [8]; 36% in test [9]; 32% in [10]; 0% in test [11]; 0% in test [12]. Moreover, the “%Inh” value in test [13] is given as 0%; in test [14] it was 0%; in test [15], 4%; in test [16] it was 0%; in test [17] it was 7%; in test [18], 0%. The results for the “%Inh” value in test [19] and in [20] were 0% and 24%, respectively.

Consider `Cc1csc(-c2nc(Nc3ccncc3)c3ccccc3n2)n1` [GW869640], for which the “%Inh” value in test [1] stood at 31%; in [2] it was 0%; in [3], 17%; in [4] it was 0%; in test [5], 29%; in [6] it was 2%. Also, the “%Inh” value in test [7] amounted to 2%; in test [8], 14%; in test [9] it was 44%; in test [10] it was 16%; in [11], 0%; in [12], 23%. For the same compound, the “%Inh” value is reported as 51% in test [13]; 40% in test [14]; 31% in test [15]; 24% in test [16]; 21% in [17]; 37% in test [18]. Moreover, the “%Inh” value in test [19] came to 0%; in test [20] it was 30%.

With `Cc1cccc(-c2cc(Nc3ccncc3)c3ccccc3n2)n1` [GSK223675], the “%Inh” value came out at 23% in test [1]; 0% in [2]; 19% in test [3]; 0% in test [4]; 25% in test [5]; 4% in test [6]. The “%Inh” value in [7] is 8%; in [8], 0%; in [9] it was 0%; in test [10] it was 0%; in test [11], 46%; in [12], 0%. Besides, the “%Inh” value in test [13] is listed as 1%; in test [14], 0%; in [15], 0%; in [16] it was 2%; in [17], 0%; in test [18], 0%. Also, the “%Inh” value turned out to be 0% in test [19] and 17% in test [20].

On to `Cn1ccc2ncnc(Oc3cccc(C(=O)Nc4ccccc4)c3)c21`, for which the “%Inh” value amounted to 1% in test [1]; 0% in test [2]; 14% in test [3]; 0% in test [4]; 0% in test [5]; 17% in test [6]. For the same compound, the “%Inh” value in [7] is 8%; in [8], 8%; in test [9], 0%; in [10], 16%; in test [11], 0%; in test [12] it was 0%. Further, the “%Inh” value in test [13] came out at 0%; in test [14], 0%; in test [15] it was 0%; in test [16] it was 2%; in [17], 2%; in test [18], 0%. The “%Inh” value in [19] and in test [20] was 0% throughout.

As to `COc1ccc(Nc2nccc(-c3cccc(NC(=O)c4cc5cc(F)ccc5[nH]4)c3)n2)cc1` [GSK1229782], the “%Inh” value in test [1] is reported as 36%; in [2] it was 0%; in [3], 30%; in test [4], 0%; in test [5], 15%; in [6] it was 12%. Besides, the “%Inh” value in test [7] was determined as 81%; in test [8], 15%; in test [9], 21%; in [10], 6%; in test [11] it was 0%; in test [12], 0%. The “%Inh” value in test [13] is reported as 24%; in test [14], 0%; in [15] it was 0%; in test [16], 4%; in test [17], 42%; in [18] it was 43%. Further, the “%Inh” value in test [19] is listed as 20%; in [20], 32%.

Turning to `COC(=O)c1c(-c2ccccc2)c2cc(OC)ccc2c(=O)n1Cc1ccccc1`, the “%Inh” value in [1] came to 18%; in [2] it was 2%; in test [3], 20%; in test [4], 16%; in [5] it was 14%; in test [6], 38%. Further, the “%Inh” value in test [7] came to 0%; in test [8], 21%; in test [9], 0%; in test [10] it was 2%; in test [11], 4%; in test [12], 0%. Moreover, the “%Inh” value was 0% in test [13]; 25% in test [14]; 20% in test [15]; 19% in [16]; 19% in test [17]; 12% in [18]. In addition, the results for the “%Inh” value in [19] and in test [20] were 9% and 0%, respectively.

In the case of `Cc1cc(-c2ccc3c(c2)CC[C@@H](N[C@@H](C)c2ccccc2)C3)cnc1N.Cl` [GW412617], the “%Inh” value turned out to be 11% in [1]; 0% in test [2]; 0% in [3]; 0% in test [4]; 34% in test [5]; 14% in [6]. Moreover, the “%Inh” value in test [7] came to 0%; in test [8], 0%; in test [9], 9%; in test [10], 0%; in test [11] it was 8%; in test [12], 0%. The “%Inh” value in test [13] is 16%; in test [14], 0%; in [15], 0%; in [16] it was 0%; in test [17], 7%; in test [18], 0%. For the same compound, the entries for the “%Inh” value in test [19] and in test [20] were 17% and 0%, respectively.

Turning to `COc1ccccc1CNC(=O)c1cc(C(=O)c2ccccc2C)c[nH]1` [GSK364507], the “%Inh” value worked out at 0% in [1]; 0% in test [2]; 0% in test [3]; 0% in [4]; 26% in test [5]; 8% in test [6]. Moreover, the “%Inh” value is given as 25% in test [7]; 0% in test [8]; 0% in test [9]; 0% in [10]; 0% in test [11]; 0% in test [12]. Also, the “%Inh” value in test [13] amounted to 0%; in test [14] it was 0%; in [15], 0%; in test [16] it was 100%; in [17], 0%; in test [18], 1%. Also, the “%Inh” value in test [19] stood at 6%; in test [20], 3%.

On to `COc1ccccc1-c1ccc2c(NC(=O)C3CC3)n[nH]c2n1` [SB-711239], for which the “%Inh” value in test [1] is on record as 13%; in test [2], 0%; in [3] it was 0%; in [4] it was 41%; in test [5] it was 53%; in test [6], 30%. In addition, the “%Inh” value in test [7] stood at 19%; in test [8], 6%; in [9], 2%; in [10], 0%; in test [11] it was 12%; in [12], 2%. Moreover, the “%Inh” value in test [13] came to 10%; in test [14], 0%; in test [15], 0%; in test [16], 0%; in test [17], 0%; in test [18] it was 3%. Moreover, the “%Inh” value in test [19] was 27%; in test [20] it was 0%.
